# From PubChem BioAssay
# Most compounds without a hit are left out; they make up all but 6.8% or so of the library.
# Cy5 interf NS3h – enhances or quenches Cy5 fluorescence in NS3h assay; Cy5-dT15 DNA with NS3h, fluorescence interference; actives lie on both sides; signal over control mean, under 1 quenches; fluorescence interference ratio at 100 µM; actives 6% (n = 16,000);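 active = compound fluorescence over control fluorescence at most 0.8, a quencher, or at least a set upper limit, an enhancer; inactive = ratio between 0.8 and the set upper limit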
# NS3h inh CB – hepatitis C NS3 helicase inhibition, primary screen | AID 687043 | inhibition, % at 100 µM | actives 1.6% (n = 16,000) | NS3h Cy5-dT15 DNA binding, fluorescence polarization;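 active = inhibition above the average over every tested compound plus 3 SD, cut at about 40% in these data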
# Hits are given with their value; n = inactive.
SMILES,Cy5 interf NS3h,NS3h inh CB
O=C(c1cc(Br)ccc1Cl)N1CCN(c2ccc([N+](=O)[O-])cc2)CC1,n,n
COc1ccccc1N1C(=O)NC(=O)C(=Cc2cc(OC)c(O)c([N+](=O)[O-])c2)C1=O,n,n
COc1cc(NC(=O)c2cc(Cl)ccc2Cl)ccc1NC(=O)c1ccco1,n,n
O=C1N/C(=N/N=C\c2ccccc2)S/C1=C\c1ccccc1,n,n
CCC(CO)Nc1cc(Cl)ccc1[N+](=O)[O-] (configuration not stated),0.69,n
O=C(c1ccc(Cl)cc1)N1CCN=C1c1ccccc1,0.64,n
O=[N+]([O-])c1cccc(-c2nc(-c3ccc(Cl)cc3)no2)c1,n,n
CCc1ccccc1NC(=O)CN(c1ccc(Cl)cc1)S(C)(=O)=O,n,n
O=C(Cc1ccc(Cl)cc1)Nc1cccnc1,0.714,n
O=C(Nc1ccccc1CO)c1ccc(F)cc1,n,n
CCCCCCCCNc1nc(OC)nc(OC)n1,n,n
Cc1cc(=O)oc2cc(OCc3ccc(Cl)c(Cl)c3)ccc12,n,n
Cc1ccc(S(=O)(=O)N(CC(O)CN(CC(C)C)CC(C)C)c2cccc(C)c2)cc1 (configuration not stated),0.77,n
Cc1cccc(/C(N)=N\OC(=O)c2ccc(Br)cc2)c1,n,n
Cc1cccc(NC(=O)c2ccccc2[N+](=O)[O-])c1,n,n
O=C1NC(=S)NC(=O)C1=Cc1ccccc1OCc1ccc([N+](=O)[O-])cc1,0.68,n
Cc1ccc(N2C(=O)CC(NCc3cccnc3)C2=O)cc1 (configuration not stated),1.3,n
Cc1c(N(C(=O)c2ccc(N)cc2)C(C)C)c(=O)n(-c2ccccc2)n1C,n,n
O=C(NCc1ccc2c(c1)OCO2)c1ccco1,0.737,n
Cc1ccnc(NS(=O)(=O)c2ccc(F)cc2)c1,n,n
CS(=O)(=O)N1CCN(Cc2ccccc2C(F)(F)F)CC1,0.55,n
C=CCOc1c(Br)cc(C2C(C(=O)OC)=C(C)NC3=C2C(=O)c2ccccc23)cc1OC (configuration not stated),n,n
CN(C)c1ccc(/C=C/C(=O)c2ccc3c(c2)OCCO3)cc1,n,n
CCCOc1ccc(/C=C2\C(=O)NN(c3ccccc3)C2=O)cc1,n,n
O=c1c2ccccc2nc2ccc3nnnn3n12,0.733,n
SMILES,Cy5 interf NS3h,NS3h inh CB
COc1ccc2c(c1)OCC/C2=N/OC(=O)c1cc(OC)c(OC)c(OC)c1,1.2,n
Cc1ccc(OCC(=O)NCc2ccco2)c(C)c1,n,n
O=C(O)CN(c1ccccc1)S(=O)(=O)c1ccccc1[N+](=O)[O-],n,n
O=C(/C=C/c1ccco1)N1CCC(CN2C(=O)c3cccc4cccc(c34)C2=O)CC1,n,n
CCN1C(=O)C(=Cc2ccc(-c3cccc(C(=O)O)c3)o2)C(=O)N(CC)C1=S,1.23,53.5
COC(=O)c1ccc(C(=O)OC)c(NC(=O)CC(c2ccccc2)c2ccccc2)c1,0.745,n
O=C(c1nn2c(c1Br)NC(c1cccs1)CC2C(F)(F)F)N1CCOCC1 (configuration not stated),n,n
CC(=O)N(C)N1c2ccccc2CCc2ccccc21,n,n
CCOC(=O)c1c(-c2ccc(C)cc2)csc1NC(=O)c1ccccc1F,n,n
COc1cc(/C=C2/SC(=S)N(CCC(=O)Nc3ccc(C(C)=O)cc3)C2=O)cc(OC)c1OC,0.634,n
COc1ccc(N2C(=O)c3ccc(OCCOc4ccc5c(c4)C(=O)N(c4ccc(OC)cc4)C5=O)cc3C2=O)cc1,0.64,n
COc1ccc(/C=C2/N=C(c3ccc(Br)cc3)OC2=O)cc1,1.21,n
O=C(NC(=S)Nc1ccc(-c2nc3ccccc3[nH]2)cc1)c1ccco1,n,n
O=[N+]([O-])/C=C/c1ccc(-c2ccc(Cl)cc2)o1,n,n
CSc1ccc(/C=C/C(=O)c2ccc(NC(=O)c3cccs3)cc2)cc1,0.71,n
CC(=O)Nc1ccccc1NC(=O)c1ccc(F)cc1,n,n
O=C(Nc1ccc(S(=O)(=O)Nc2ncccn2)cc1)c1cccc(Br)c1,n,n
COc1ccc(OCCNc2cc(Cl)ccc2[N+](=O)[O-])cc1,n,n
CCN(CC)S(=O)(=O)c1ccc(Cl)c(-c2nnc(-c3ccc(C)cc3)o2)c1,n,n
O=C1NN(c2ccc(Cl)cc2)C(=O)/C1=C\c1ccc(O)c(O)c1,n,n
Cc1ccc(OCC(=O)Nc2ccc(C)cc2[N+](=O)[O-])cc1,n,n
COC(=O)C1=C(C)N(c2ccc(C)cc2)/C(=C\c2ccc(OCC(N)=O)cc2)C1=O,n,n
Clc1ccc(-c2nc(-c3cccnc3)no2)c(Cl)c1,n,n
CCCSc1nnc(NC(=O)/C=C/c2ccccc2)s1,n,n
CCOC(=O)C1=C(C)N=c2s/c(=C\c3cccs3)c(=O)n2C1c1ccc(SC)cc1 (configuration not stated),n,n
SMILES,Cy5 interf NS3h,NS3h inh CB
CCOc1ccc(-c2cc(C)n3nc(C(=O)N(C)Cc4ccccc4)cc3n2)cc1,n,n
O=C(Nc1ccc(Cl)c(-c2nc3ccccc3o2)c1)c1cccs1,n,n
Cc1cc(OCC(=O)Nc2cccnc2)cc(C)c1Cl,0.8,n
COc1ccc(-c2cn3ccccc3n2)cc1Br,0.79,n
CC1=C(C(=O)Nc2ccccc2C)C(c2ccccc2Br)NC(=O)N1 (configuration not stated),n,n
COc1ccc(/C=C/C(=O)NC(=S)Nc2ccc(C(C)=O)cc2)cc1,n,n
Cc1ccc(-n2nc(C)c(-c3cccc([N+](=O)[O-])c3)c2C)cc1C,n,n
Cc1c(Cl)cccc1NC(=O)c1cc2nc(-c3cccs3)cc(C(F)(F)F)n2n1,n,n
CCN(CC)c1ccc(/C=N/NC(N)=O)cc1,n,n
COC(=O)c1ccccc1NC(=O)c1cnn2c(C(F)(F)F)cc(-c3ccc(OC)c(OC)c3)nc12,0.682,n
COc1ccc(/C=C2N=C(/C=C/c3ccccc3)OC/2=O)cc1,0.721,n
Cc1cc(C)n2nc(-c3ccc(F)cc3)cc2n1,0.67,n
CC(C)c1ccc(/C=C2\SC(=S)N(C3CCS(=O)(=O)C3)C2=O)cc1 (configuration not stated),n,n
Nc1cc[n+](CC(=O)c2ccccc2)cc1,0.77,n
C=CCN1C(=O)/C(=C/c2ccc(N(C)C)cc2)C(=O)NC1=S,1.21,n
Cc1ccc(CSCCNC(=O)CN(c2cccc([N+](=O)[O-])c2)S(=O)(=O)c2ccccc2)cc1,n,n
COC(=O)c1ccc(C(=O)OC)c(NC(=O)Cc2ccccc2[N+](=O)[O-])c1,0.776,n
Cc1ccc2c(c1)-c1c(ssc1=S)C(C)(C)N2C(=O)CSc1nc2ccccc2o1,n,n
Cc1ccc(S(=O)(=O)N/N=C\c2ccc([N+](=O)[O-])cc2)cc1,n,n
COc1cc(/C=N\NC(=O)CN2CCOCC2)ccc1O,n,n
O=C1C=CC(=O)N1c1ccc(Cc2ccc(N3C(=O)C=CC3=O)c(Cl)c2)cc1Cl,n,n
COc1ccccc1C1C(=C(O)c2ccc([N+](=O)[O-])cc2)C(=O)C(=O)N1CCCCCC(=O)O (configuration not stated),n,n
COCc1cc(=O)n2[nH]c(-c3ccc(Cl)cc3)cc2n1,n,n
O=C1OC(c2ccc(F)cc2)=N/C1=C\c1ccc(Cl)cc1,n,n
Cc1ccc(N2C(=O)CSC2c2ccc(Cl)cc2)cc1C (configuration not stated),n,n
O=C1S/C(=C/c2ccc(Cl)cc2Cl)C(=O)N1c1ccccc1,n,n
CSc1ccc(CN2CCN(S(C)(=O)=O)CC2)cc1,n,n
